{"source": "ChEMBL document CHEMBL1961873", "about": "“Compounds: GSK PKIS; Assays: Nanosyn kinase panel” (2012)", "data": [{"biological_target": "T1, Tyrosine-protein kinase JAK3 (Homo sapiens) (UniProt P52333)", "T1 sequence (whole entry)": "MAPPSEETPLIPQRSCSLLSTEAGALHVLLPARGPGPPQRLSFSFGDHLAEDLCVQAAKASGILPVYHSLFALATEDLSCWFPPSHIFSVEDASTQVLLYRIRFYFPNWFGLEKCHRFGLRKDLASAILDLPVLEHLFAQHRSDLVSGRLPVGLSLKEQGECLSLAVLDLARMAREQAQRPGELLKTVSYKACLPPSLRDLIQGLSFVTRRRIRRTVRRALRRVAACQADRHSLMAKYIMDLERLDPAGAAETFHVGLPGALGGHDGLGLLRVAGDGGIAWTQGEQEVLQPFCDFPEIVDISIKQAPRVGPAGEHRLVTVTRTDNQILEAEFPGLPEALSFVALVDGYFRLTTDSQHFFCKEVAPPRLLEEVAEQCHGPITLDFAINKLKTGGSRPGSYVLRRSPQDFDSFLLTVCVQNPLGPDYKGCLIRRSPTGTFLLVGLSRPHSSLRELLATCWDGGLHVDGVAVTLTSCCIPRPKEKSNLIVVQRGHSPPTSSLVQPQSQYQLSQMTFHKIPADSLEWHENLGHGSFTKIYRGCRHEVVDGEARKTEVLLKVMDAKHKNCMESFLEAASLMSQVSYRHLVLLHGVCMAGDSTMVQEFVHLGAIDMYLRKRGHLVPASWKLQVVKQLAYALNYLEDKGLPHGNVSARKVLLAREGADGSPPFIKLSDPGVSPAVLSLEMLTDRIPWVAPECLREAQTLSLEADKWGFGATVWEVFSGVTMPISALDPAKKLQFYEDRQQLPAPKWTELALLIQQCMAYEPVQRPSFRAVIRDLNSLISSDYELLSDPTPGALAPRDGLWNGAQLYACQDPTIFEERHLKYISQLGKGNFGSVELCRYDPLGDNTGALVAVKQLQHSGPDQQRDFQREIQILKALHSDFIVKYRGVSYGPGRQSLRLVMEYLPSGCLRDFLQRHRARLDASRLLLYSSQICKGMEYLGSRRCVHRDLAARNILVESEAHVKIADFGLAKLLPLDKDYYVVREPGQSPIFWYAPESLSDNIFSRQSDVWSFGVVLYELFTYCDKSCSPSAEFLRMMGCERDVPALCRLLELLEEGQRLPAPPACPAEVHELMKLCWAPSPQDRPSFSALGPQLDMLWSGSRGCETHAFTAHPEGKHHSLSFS", "conditions": "at 1 µM", "units": {"inhibition": "%"}, "values": [{"smiles": "N#Cc1c(NC(=O)c2cccc3ccccc23)sc2c1CCCC2", "inhibition": 1.51}, {"smiles": "COc1cc(C=NNc2ncnc3c2cnn3-c2ccccc2)ccc1O", "inhibition": 4.39}, {"smiles": "CC(C)=Cc1cccc2c1/C(=N/Nc1ccc(S(N)(=O)=O)cc1)C(=O)N2", "inhibition": 54.4}, {"smiles": "Cc1ccc(NC(=O)c2ccnc(N3CCCC3)c2)cc1-c1ccc(C(=O)NCC2CC2)cc1", "inhibition": 2.32}, {"smiles": "Nc1nc(-c2ccc3c(c2)C(=Cc2cc(Br)c(O)c(Br)c2)C(=O)N3)cs1", "inhibition": 2.02}, {"smiles": "CS(=O)(=O)CCNCc1ccc(-c2ccc3ncnc(Nc4ccc(OCc5cccc(F)c5)c(C(F)(F)F)c4)c3c2)o1", "inhibition": -0.15}, {"smiles": "COc1ccc(-c2coc3ncnc(N)c23)cc1", "inhibition": 2.35}, {"smiles": "CCCN1CCC=C(c2ccc(Nc3nc(Nc4ccccc4C(N)=O)c4cc[nH]c4n3)c(C)c2)C1", "inhibition": 0.49}, {"smiles": "O=C1NC(=O)C(c2cccc(Cl)c2)=C1Nc1ccc(O)c(Cl)c1", "inhibition": 51.4}, {"smiles": "COc1cc2ncn(-c3cc(O[C@H](C)c4ccccc4Cl)c(C(N)=O)s3)c2cc1OC", "inhibition": 25.9}, {"smiles": "CC1=C(C(=O)Nc2ccc3[nH]ncc3c2)C(c2ccc3ccccc3c2)CC(=O)N1", "note": "(stereo unspecified)", "inhibition": 30.9}, {"smiles": "O=C1NC(=O)C(c2ccc(Cl)cc2)=C1Nc1ccc(Cl)c(C(=O)O)c1", "inhibition": 2.64}, {"smiles": "c1cnn2ncc(-c3ccnc(Nc4ccc5c(c4)OCCO5)n3)c2c1", "inhibition": 46}, {"smiles": "COc1cc2ncn(-c3cc(O[C@@H](C)c4ccccc4Cl)c(C(N)=O)s3)c2cc1OC", "inhibition": 1.97}, {"smiles": "CCn1c(-c2nonc2N)nc2c(C#CC(C)(C)O)nc(CN3CCCC3)cc21", "inhibition": 1.49}, {"smiles": "CCn1c(-c2nonc2N)nc2ccncc21", "inhibition": 2.73}, {"smiles": "CNC(=O)c1cncc(/C=C/c2c(Cl)cccc2Cl)c1", "inhibition": -3.71}, {"smiles": "Cc1nnc(-c2ccc(C)c(-c3ccc(C(=O)Nc4cccc(C#N)c4)cc3)c2)o1", "inhibition": 1.29}, {"smiles": "CN(C)c1cc2c(Nc3ccc4nc(Cc5ccccc5)[nH]c4c3)ncnc2cn1", "inhibition": -1.24}, {"smiles": "Cc1cccc(-c2n[nH]cc2-c2ccc3ncccc3n2)n1", "inhibition": 3.06}, {"smiles": "CS(=O)(=O)CCN(CC#N)Cc1ccc(-c2ccc3ncnc(Nc4ccc(OCc5cccc(F)c5)c(Cl)c4)c3c2)o1", "inhibition": -5.16}, {"smiles": "CCn1c(-c2nonc2N)nc2c(C#CC(C)(C)O)nc(OC[C@@H](N)c3ccccc3)cc21", "inhibition": 4.39}, {"smiles": "CC(=O)Nc1cccc(C#Cc2cncnc2Nc2ccc(OCc3cccc(F)c3)c(Cl)c2)n1", "inhibition": 2.66}, {"smiles": "CC1=C(C(=O)Nc2ccc3[nH]ncc3c2)C(c2ccc(Cl)c(Cl)c2)CC(=O)N1", "note": "(stereo unspecified)", "inhibition": 18}, {"smiles": "O=C1Nc2ccc(C(=O)c3ccco3)cc2C1=Cc1cc(Cl)c(O)c(Cl)c1", "inhibition": 66.9}, {"smiles": "CS(=O)(=O)Nc1ccc(N/C=C2\\C(=O)Nc3ccccc32)cc1", "inhibition": 8.16}, {"smiles": "COc1cc2ncn(-c3cc(OCc4ccccc4Cl)c(C(N)=O)s3)c2cc1OC", "inhibition": 4.86}, {"smiles": "Fc1cccc(COc2ccc(Nc3ncnc4sc(-c5cccs5)cc34)cc2Cl)c1", "inhibition": 1.31}, {"smiles": "[O-][S+]1CCN(Cc2ccc(-c3ccc4ncnc(Nc5ccc(OCc6ccccc6)c(F)c5)c4c3)o2)CC1", "inhibition": -0.11}, {"smiles": "Cc1ccc(C(=O)NC2CCCCC2)cc1-c1ccc(C(=O)NCC2CC2)cc1", "inhibition": 3.02}, {"smiles": "Cc1nn(C)c2cc(N(C)c3ccnc(Nc4cccc(S(N)(=O)=O)c4)n3)ccc12", "inhibition": 27.3}, {"smiles": "CCN1CCC(CC(=O)Nc2n[nH]c3nc(-c4cccs4)c(Br)cc23)CC1", "inhibition": 2.19}, {"smiles": "COc1ccc(-c2nn3ncccc3c2-c2ccnc(Nc3ccc(Cl)c(C(F)(F)F)c3)n2)cc1", "inhibition": -0.67}]}, {"biological_target": "Vascular endothelial growth factor receptor 2 (Homo sapiens) (UniProt P35968)", "sequence (P35968 whole entry)": "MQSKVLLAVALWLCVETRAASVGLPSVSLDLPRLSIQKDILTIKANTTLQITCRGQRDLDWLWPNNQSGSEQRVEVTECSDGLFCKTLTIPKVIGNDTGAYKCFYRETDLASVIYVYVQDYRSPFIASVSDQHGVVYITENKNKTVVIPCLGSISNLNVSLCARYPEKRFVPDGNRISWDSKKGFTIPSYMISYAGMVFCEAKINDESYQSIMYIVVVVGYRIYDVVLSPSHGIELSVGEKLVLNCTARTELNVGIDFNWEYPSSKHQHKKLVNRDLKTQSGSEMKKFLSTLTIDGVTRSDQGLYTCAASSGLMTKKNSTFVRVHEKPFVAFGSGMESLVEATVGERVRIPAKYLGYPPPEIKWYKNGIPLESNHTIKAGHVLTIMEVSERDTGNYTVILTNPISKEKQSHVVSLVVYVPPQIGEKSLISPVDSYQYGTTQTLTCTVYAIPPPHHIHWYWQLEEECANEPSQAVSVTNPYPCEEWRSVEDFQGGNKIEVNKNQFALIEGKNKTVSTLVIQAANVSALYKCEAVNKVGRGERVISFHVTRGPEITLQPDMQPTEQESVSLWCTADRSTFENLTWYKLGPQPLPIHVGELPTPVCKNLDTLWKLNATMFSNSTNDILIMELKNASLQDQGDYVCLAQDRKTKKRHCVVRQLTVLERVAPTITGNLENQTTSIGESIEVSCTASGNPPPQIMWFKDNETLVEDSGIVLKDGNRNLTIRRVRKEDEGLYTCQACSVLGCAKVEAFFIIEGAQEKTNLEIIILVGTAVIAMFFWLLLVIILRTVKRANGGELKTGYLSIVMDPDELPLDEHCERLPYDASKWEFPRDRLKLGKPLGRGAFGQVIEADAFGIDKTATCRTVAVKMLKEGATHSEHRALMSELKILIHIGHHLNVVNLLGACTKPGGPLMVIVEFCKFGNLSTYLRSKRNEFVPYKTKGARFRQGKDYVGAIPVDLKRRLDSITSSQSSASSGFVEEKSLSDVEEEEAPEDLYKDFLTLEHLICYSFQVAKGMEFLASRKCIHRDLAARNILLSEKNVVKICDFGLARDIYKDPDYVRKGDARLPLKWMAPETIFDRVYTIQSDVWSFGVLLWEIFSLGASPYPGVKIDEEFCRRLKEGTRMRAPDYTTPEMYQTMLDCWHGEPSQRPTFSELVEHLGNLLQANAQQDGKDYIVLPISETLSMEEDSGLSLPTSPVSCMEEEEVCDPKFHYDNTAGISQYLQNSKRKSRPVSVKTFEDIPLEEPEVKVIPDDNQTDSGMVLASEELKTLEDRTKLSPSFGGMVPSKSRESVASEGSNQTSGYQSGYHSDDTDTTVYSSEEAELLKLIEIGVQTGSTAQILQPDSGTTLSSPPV", "conditions": "at 0.1 µM", "units": {"inhibition": "%"}, "values": [{"smiles": "N#Cc1c(NC(=O)c2cccc3ccccc23)sc2c1CCCC2", "inhibition": 6.33}, {"smiles": "COc1cc(C=NNc2ncnc3c2cnn3-c2ccccc2)ccc1O", "inhibition": 12.4}, {"smiles": "CC(C)=Cc1cccc2c1/C(=N/Nc1ccc(S(N)(=O)=O)cc1)C(=O)N2", "inhibition": 8.9}, {"smiles": "Cc1ccc(NC(=O)c2ccnc(N3CCCC3)c2)cc1-c1ccc(C(=O)NCC2CC2)cc1", "inhibition": 9.55}, {"smiles": "Nc1nc(-c2ccc3c(c2)C(=Cc2cc(Br)c(O)c(Br)c2)C(=O)N3)cs1", "inhibition": 1.8}, {"smiles": "CS(=O)(=O)CCNCc1ccc(-c2ccc3ncnc(Nc4ccc(OCc5cccc(F)c5)c(C(F)(F)F)c4)c3c2)o1", "inhibition": 3.99}, {"smiles": "COc1ccc(-c2coc3ncnc(N)c23)cc1", "inhibition": 6.15}, {"smiles": "CCCN1CCC=C(c2ccc(Nc3nc(Nc4ccccc4C(N)=O)c4cc[nH]c4n3)c(C)c2)C1", "inhibition": 0.98}, {"smiles": "O=C1NC(=O)C(c2cccc(Cl)c2)=C1Nc1ccc(O)c(Cl)c1", "inhibition": 3.41}, {"smiles": "COc1cc2ncn(-c3cc(O[C@H](C)c4ccccc4Cl)c(C(N)=O)s3)c2cc1OC", "inhibition": 36.4}, {"smiles": "CC1=C(C(=O)Nc2ccc3[nH]ncc3c2)C(c2ccc3ccccc3c2)CC(=O)N1", "note": "(stereo unspecified)", "inhibition": 5.3}, {"smiles": "O=C1NC(=O)C(c2ccc(Cl)cc2)=C1Nc1ccc(Cl)c(C(=O)O)c1", "inhibition": 4.84}, {"smiles": "c1cnn2ncc(-c3ccnc(Nc4ccc5c(c4)OCCO5)n3)c2c1", "inhibition": 9.54}, {"smiles": "COc1cc2ncn(-c3cc(O[C@@H](C)c4ccccc4Cl)c(C(N)=O)s3)c2cc1OC", "inhibition": 18}, {"smiles": "CCn1c(-c2nonc2N)nc2c(C#CC(C)(C)O)nc(CN3CCCC3)cc21", "inhibition": 5.26}, {"smiles": "CCn1c(-c2nonc2N)nc2ccncc21", "inhibition": 1.87}, {"smiles": "CNC(=O)c1cncc(/C=C/c2c(Cl)cccc2Cl)c1", "inhibition": 6.02}, {"smiles": "Cc1nnc(-c2ccc(C)c(-c3ccc(C(=O)Nc4cccc(C#N)c4)cc3)c2)o1", "inhibition": 3.3}, {"smiles": "CN(C)c1cc2c(Nc3ccc4nc(Cc5ccccc5)[nH]c4c3)ncnc2cn1", "inhibition": 7.5}, {"smiles": "Cc1cccc(-c2n[nH]cc2-c2ccc3ncccc3n2)n1", "inhibition": 61.3}, {"smiles": "CS(=O)(=O)CCN(CC#N)Cc1ccc(-c2ccc3ncnc(Nc4ccc(OCc5cccc(F)c5)c(Cl)c4)c3c2)o1", "inhibition": 4.09}, {"smiles": "CCn1c(-c2nonc2N)nc2c(C#CC(C)(C)O)nc(OC[C@@H](N)c3ccccc3)cc21", "inhibition": 35.1}, {"smiles": "CC(=O)Nc1cccc(C#Cc2cncnc2Nc2ccc(OCc3cccc(F)c3)c(Cl)c2)n1", "inhibition": -2.26}, {"smiles": "CC1=C(C(=O)Nc2ccc3[nH]ncc3c2)C(c2ccc(Cl)c(Cl)c2)CC(=O)N1", "note": "(stereo unspecified)", "inhibition": 3.14}, {"smiles": "O=C1Nc2ccc(C(=O)c3ccco3)cc2C1=Cc1cc(Cl)c(O)c(Cl)c1", "inhibition": 6.41}, {"smiles": "CS(=O)(=O)Nc1ccc(N/C=C2\\C(=O)Nc3ccccc32)cc1", "inhibition": 6.66}, {"smiles": "COc1cc2ncn(-c3cc(OCc4ccccc4Cl)c(C(N)=O)s3)c2cc1OC", "inhibition": 12.2}, {"smiles": "Fc1cccc(COc2ccc(Nc3ncnc4sc(-c5cccs5)cc34)cc2Cl)c1", "inhibition": 4.41}, {"smiles": "[O-][S+]1CCN(Cc2ccc(-c3ccc4ncnc(Nc5ccc(OCc6ccccc6)c(F)c5)c4c3)o2)CC1", "inhibition": 2.98}, {"smiles": "Cc1ccc(C(=O)NC2CCCCC2)cc1-c1ccc(C(=O)NCC2CC2)cc1", "inhibition": 7.88}, {"smiles": "Cc1nn(C)c2cc(N(C)c3ccnc(Nc4cccc(S(N)(=O)=O)c4)n3)ccc12", "inhibition": 45.4}, {"smiles": "CCN1CCC(CC(=O)Nc2n[nH]c3nc(-c4cccs4)c(Br)cc23)CC1", "inhibition": 1.49}, {"smiles": "COc1ccc(-c2nn3ncccc3c2-c2ccnc(Nc3ccc(Cl)c(C(F)(F)F)c3)n2)cc1", "inhibition": 1.69}]}]}
